Laboratory results: PubChem BioAssay (NCATS)
Several values for one entry are separate records, joined by “and”; a condition that tells them apart may be missing. Identical values can stand only once. Inconclusive results are not listed. Activity calls are given as the source filed them. Calls follow the shape of the dose curve; as a rule, active = well fitted inhibition curve with a large enough effect; inconclusive = small, poorly fitted or top-dose-only effect; inactive = flat fitted curve, though single readings scatter.

How the values were obtained:
[1] = Drug repurposing screens with cells derived from glioblastoma tumor samples (AID 1345199); settings: GBM patient neurospheres viability, ATP luminescence, 48 h; also: nearly all actives have a fitted effect of over 40% in size
Method in brief: (§1)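 Four patient lines of CD133+ GBM neurospheres were screened at several concentrations; hits were retested in those lines plus three slower-growing GBM lines, using 48-hour treatment and ATP-based viability.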

astro = control astrocytes; test: as above; settings: viability, ATP luminescence, 48 h; series mostly up to 45.9 µM
Method in brief: as §1

[2] = at 45.9 µM (top of the series), tumour line B
[3] = at 45.9 µM (top of the series), tumour line D
[4] = at 46 µM (top of the series), tumour line A
[5] = at 46.1 µM (top of the series), tumour line C
% is scaled to controls: 0 for no effect and ±100 for the full control effect; potency is read from the fitted curve at half-maximal effect.

CO[C@@]1(NC(=O)C2SC(=C(C(N)=O)C(=O)O)S2)C(=O)N2C(C(=O)O)=C(CSc3nnnn3C)CS[C@@H]21 (stereo not given in full)
inactive: activity, negative = cell killing ([1]; at 20 µM (top of the series), tumour line C) -19.2% | activity, negative = cell killing ([1]; at 21.2 µM (top of the series), tumour line B) -15.8% | activity, negative = cell killing ([1]; at 21.2 µM (top of the series), tumour line D) -10.4% | activity, negative = cell killing ([1]; at 21.3 µM (top of the series), tumour line A) -12.5% | Potency (astro)

CCCOC(=O)c1ccccc1O
inactive: activity, negative = cell killing [1, 2] -5.91% | activity, negative = cell killing [1, 3] 2.55% | activity, negative = cell killing [1, 4] -23.3% | activity, negative = cell killing [1, 5] -5.92% | Potency (astro)

COC(=O)[C@H]1[C@H]2C[C@@H]3c4[nH]c5cc(OC)ccc5c4CCN3C[C@H]2C[C@H](OC)[C@@H]1OC
active: Potency ([1]; tumour line A) 11.2 µM
inactive: activity, negative = cell killing [1, 2] -8.25% | activity, negative = cell killing [1, 3] -1.56% | activity, negative = cell killing [1, 5] -6.43% | Potency (astro)

CC(=O)Nc1c(I)c(C(=O)O)c(I)c(N(C)C(C)=O)c1I
inactive: activity, negative = cell killing [1, 2] 6.39% | activity, negative = cell killing [1, 3] 5.92% | activity, negative = cell killing [1, 4] -22.3% | activity, negative = cell killing [1, 5] 7.24% | Potency (astro)

O=C(OC[C@H]1O[C@@H](OC(=O)c2cc(O)c(O)c(OC(=O)c3cc(O)c(O)c(O)c3)c2)[C@H](OC(=O)c2cc(O)c(O)c(OC(=O)c3cc(O)c(O)c(O)c3)c2)[C@@H](OC(=O)c2cc(O)c(O)c(OC(=O)c3cc(O)c(O)c(O)c3)c2)[C@@H]1OC(=O)c1cc(O)c(O)c(OC(=O)c2cc(O)c(O)c(O)c2)c1)c1cc(O)c(O)c(OC(=O)c2cc(O)c(O)c(O)c2)c1
active: Potency ([1]; tumour line A) 15.8 µM | Potency ([1]; tumour line B) 22.4 µM | Potency ([1]; tumour line D) 17.8 µM | Potency (astro) 2.82 µM
inactive: activity, negative = cell killing [1, 5] -14.4%

O=C(O)c1cc(N=Nc2ccc(O)c(C(=O)O)c2)ccc1O
inactive: activity, negative = cell killing [1, 2] -10.7% | activity, negative = cell killing [1, 3] -13.9% | activity, negative = cell killing [1, 4] -13.2% | activity, negative = cell killing [1, 5] -29.5% | Potency (astro)

F[Si-2](F)(F)(F)(F)F
inactive: activity, negative = cell killing [1, 2] 5.47% | activity, negative = cell killing [1, 3] -3.02% | activity, negative = cell killing [1, 4] -17.6% | activity, negative = cell killing [1, 5] 30.2% | Potency (astro)

CCCCC(CC)CCC(CC(C)C)OS(=O)(=O)O (stereo not given)
inactive: activity, negative = cell killing [1, 2] -14.6% and -5.66% | activity, negative = cell killing [1, 3] -13.9% and 2.49% | activity, negative = cell killing [1, 4] -21.7% and -3.22% | activity, negative = cell killing [1, 5] -16.9% and 4.88% | Potency (astro)

Cn1cc(NC(=O)c2cc(NC(=O)c3cc(NC=O)cn3C)cn2C)cc1C(=O)NCCC(=N)N
inactive: activity, negative = cell killing [1, 2] -15.1% | activity, negative = cell killing [1, 3] -11.2% | activity, negative = cell killing [1, 4] -20.5% | activity, negative = cell killing [1, 5] -26.2% | Potency (astro)

CC(=O)O[C@@H]1CC2CCC1(C)C2(C)C (stereo not given in full)
inactive: activity, negative = cell killing [1, 2] -4.03% | activity, negative = cell killing [1, 3] -12.8% | activity, negative = cell killing [1, 4] -12.3% | activity, negative = cell killing [1, 5] -4.87% | Potency (astro)

CC(C)CCCC(C)NC(C)C (stereo not given)
inactive: activity, negative = cell killing [1, 2] -14.7% | activity, negative = cell killing [1, 3] -20.7% | activity, negative = cell killing [1, 4] -22.7% | activity, negative = cell killing [1, 5] -7.93% | Potency (astro)

C=CC[C@@H]1/C=C(\C)C[C@H](C)C[C@H](OC)[C@H]2O[C@@](O)(C(=O)C(=O)N3CCCC[C@H]3C(=O)O[C@H](/C(C)=C/[C@@H]3CC[C@@H](O)[C@H](OC)C3)[C@H](C)[C@@H](O)CC1=O)[C@H](C)C[C@@H]2OC
active: Potency ([1]; tumour line A) 7.94 µM
inactive: activity, negative = cell killing [1, 2] -12.2% | activity, negative = cell killing [1, 3] -18.8% | activity, negative = cell killing [1, 5] -16.1% | Potency (astro)

CCCCCCCCCCCCOCCCN
inactive: activity, negative = cell killing [1, 2] -9.11% | activity, negative = cell killing [1, 3] 2.93% | activity, negative = cell killing [1, 4] -39.4% | activity, negative = cell killing [1, 5] -14.6% | Potency (astro)

O=C(O)c1cc(O)c2c(c1)[C@H]([C@H]1c3cc(C(=O)O)cc(O)c3C(=O)c3c(O[C@@H]4O[C@H](CO)[C@@H](O)[C@H](O)[C@H]4O)cccc31)c1cccc(O[C@@H]3O[C@H](CO)[C@@H](O)[C@H](O)[C@H]3O)c1C2=O
inactive: activity, negative = cell killing [1, 2] -24.5% | activity, negative = cell killing [1, 3] -3.04% | activity, negative = cell killing [1, 4] -24% | activity, negative = cell killing [1, 5] -0.084% | Potency (astro)

O=C1C2CC3CC1CC(O)(C3)C2
inactive: activity, negative = cell killing [1, 2] 0.0639% | activity, negative = cell killing [1, 3] -11.1% | activity, negative = cell killing [1, 4] -19.7% | activity, negative = cell killing [1, 5] -14.8% | Potency (astro)

O=C(O)[C@H]1C(=CCO)O[C@H]2CC(=O)N12
inactive: activity, negative = cell killing [1, 2] -8.67% | activity, negative = cell killing [1, 3] -21.6% | activity, negative = cell killing [1, 4] -18.4% | activity, negative = cell killing [1, 5] -12.5% | Potency (astro)

Cn1c(O)c(N=NC(N)=S)c2ccccc21
inactive: activity, negative = cell killing [1, 2] -22.4% | activity, negative = cell killing [1, 3] -18.5% | activity, negative = cell killing [1, 5] -19.8% | Potency (astro)
active: Potency ([1]; tumour line A) 31.6 µM

CC(/C=C/C=C(\C)C(=O)O[C@@H]1O[C@H](CO[C@@H]2O[C@H](CO)[C@@H](O)[C@H](O)[C@H]2O)[C@@H](O)[C@H](O)[C@H]1O)=C\C=C\C=C(C)\C=C\C=C(/C)C(=O)O[C@@H]1O[C@H](CO[C@@H]2O[C@H](CO)[C@@H](O)[C@H](O)[C@H]2O)[C@@H](O)[C@H](O)[C@H]1O
inactive: activity, negative = cell killing [1, 2] -13.5% | activity, negative = cell killing [1, 3] 5.42% | activity, negative = cell killing [1, 4] -21.7% | activity, negative = cell killing [1, 5] 10.7% | Potency (astro)

COc1ccc(/C=C/C(=O)OCCC(C)C)cc1
inactive: activity, negative = cell killing [1, 2] 1.41% | activity, negative = cell killing [1, 3] -11.4% | activity, negative = cell killing [1, 4] 4.4% | activity, negative = cell killing [1, 5] -1.14% | Potency (astro)

O=C1NC(=O)[C@H]2[C@@H]1[C@@H]1C=C[C@H]2C1
inactive: activity, negative = cell killing [1, 2] -11.5% | activity, negative = cell killing [1, 3] -1.45% | activity, negative = cell killing [1, 4] -23% | activity, negative = cell killing [1, 5] -6.43% | Potency (astro)
